Assays:
[1] = biological target: T1, Aspartate--tRNA(Asp/Asn) ligase (Mycobacterium tuberculosis (strain ATCC 25618 / H37Rv)) (UniProt P9WFW3); test: Assay for Asp RNA synthetase-1 from Mycobacterium tuberculosis; assay type: functional; design: scale not given: direction of the effect not stated beside the values; details: 30 µM; note: in the data most compounds retested in dose-response had high values
T1 sequence (whole entry): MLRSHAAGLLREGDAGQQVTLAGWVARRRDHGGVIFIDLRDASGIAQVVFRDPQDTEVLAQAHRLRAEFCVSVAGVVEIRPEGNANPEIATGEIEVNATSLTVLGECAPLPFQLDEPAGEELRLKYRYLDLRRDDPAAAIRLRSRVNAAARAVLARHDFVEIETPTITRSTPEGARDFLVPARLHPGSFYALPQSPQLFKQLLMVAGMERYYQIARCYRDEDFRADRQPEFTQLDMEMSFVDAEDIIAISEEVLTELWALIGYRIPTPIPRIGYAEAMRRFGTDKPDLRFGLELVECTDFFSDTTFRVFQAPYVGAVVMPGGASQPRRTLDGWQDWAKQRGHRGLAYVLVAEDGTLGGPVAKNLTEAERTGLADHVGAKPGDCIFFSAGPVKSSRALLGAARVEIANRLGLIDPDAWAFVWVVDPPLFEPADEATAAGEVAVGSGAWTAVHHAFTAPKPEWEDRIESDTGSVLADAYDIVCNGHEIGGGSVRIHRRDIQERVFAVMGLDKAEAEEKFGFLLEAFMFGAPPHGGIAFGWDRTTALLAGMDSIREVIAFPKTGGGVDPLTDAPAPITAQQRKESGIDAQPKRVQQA

[2] = biological target: Shiga toxin 2 (Escherichia coli O157:H7) (UniProt P09385+P09386); test: E. coli 0.157:H7 Shiga Toxin SOP - stx2 screening assay; assay type: functional; design: scale not given: direction of the effect not stated beside the values; details: 30 µM

Row | SMILES | Percent Effect [1] [%] | Percent Effect [2] [%]
1 | CC(Cn1cccn1)NC(=O)CCc1ccc(S(N)(=O)=O)cc1 (stereo not given) | -2.91 | 11.3
2 | COc1ccccc1OCC(=O)Nc1ncccc1OC(F)F | 3.04 | -12
3 | Fc1cccc(-n2ccc(CN3CCCCC3Cn3cncn3)n2)c1 (stereo not given) | -3.17 | 17.2
4 | Cc1noc(C)c1-c1cccc(CC2CCN(C(=O)CCC(=O)O)C2)n1 (stereo not given) | -0.313 | -17.7
5 | CC(=O)Nc1nc(CN2CCn3c(nnc3C3CC3)C2)cs1 | -7.9 | -26.2
6 | COC[C@@]12CCO[C@@H]1CCN(C(=O)COc1ccccc1OC)C2 | 4.72 | 19.5
7 | CC(=O)c1cc(CN2C[C@H]3CC[C@@H]2CN(S(=O)(=O)N(C)C)C3)cs1 | -1.45 | -57.1
8 | COc1ccccc1OCCC(=O)N1CCCC1Cn1cc(C)cn1 (stereo not given) | -0.922 | 29.9
9 | CCOc1c(Cl)cccc1NCc1cc(C)on1 | -1.21 | -64.7
10 | Cc1cnn(C(C)C2CC2)c1NC(=O)c1cnccn1 (stereo not given) | -3.45 | -3.84
11 | Cc1cccc(CN2C(=O)CC[C@@H]3[C@H]2CCN3Cc2ccc(C)s2)n1 | 7.52 | -11.3
12 | CC1CCCCN1Cc1ccc(-c2ccccc2C(=O)O)cc1 (stereo not given) | 5.63 | 25
13 | c1ccc(-c2cnc(CN3CCn4c(nnc4C4CC4)C3)o2)cc1 | 0.278 | 23.8
14 | Cc1cccc(NS(=O)(=O)c2cc(C(=O)O)oc2C)c1Cl | -1.97 | 8.36
15 | N#CCSCCCN1CCCN(C(=O)c2ccccc2)CC1 | -4.83 | -31.2
16 | Cc1ccc(C(=O)N2CCN(C(=O)Nc3ccccn3)CC2)o1 | 4.09 | 10.3
17 | Cc1ccsc1CNc1cc(N2CCCC2CO)ncn1 (stereo not given) | 3.04 | -22.2
18 | Cc1cc(NC(=O)CN2CCn3c(nnc3C3CC3)C2)n(C)n1 | -5.68 | 19.6
19 | COCC(=O)N1CC[C@H]2C[C@@H](c3nnc(C4CC4)o3)O[C@@H]2C1 | -1.34 | -18.9
20 | CC(=O)N1CCCC1C(=O)NCCOc1cc(C)cc(C)c1 (stereo not given) | -2.19 | 9.04
21 | CCOc1ccnc(N2CCN(C(=O)c3cccnc3O)CC2)n1 | -5.14 | 6.95
22 | Cc1ccc(NC2CCN(C(=O)Cc3cccc(F)c3)CC2)nn1 | 14.3 | 11.3
23 | O=C(CCc1cscn1)NS(=O)(=O)c1ccc2c(c1)CCC2 | -2.03 | -1.33
24 | Cc1nc(CN2CCCC2c2nc(C(C)C)no2)cs1 (stereo not given) | -4.9 | 12.9
25 | Cc1ccc(N2CCCC3(COCCN(c4nccs4)C3)C2)nn1 (stereo not given) | -0.638 | -17.6
